Consider 25 compounds from PubChem BioAssay AID743279 (National Center for Advancing Translational Sciences (NCATS), 2014).

Screen size: about 360,000 compounds; about 17,000 (4.7%) were called active. About 5% were inconclusive and are not listed. The full list was thinned out, with actives kept by preference. Unmarked numbers belong to inactive results. No stated cut-off is given here; in the data, active means activity change below about -50%; inconclusive means mostly about -30% to -49%; inactive means weaker than that.
On the % scale 0 is the no-effect control and ±100 the full control effect.

The nature of the experiment: qHTS for Inhibitors of Inflammasome Signaling: IL-1-beta AlphaLISA Primary Screen. The conditions noted are these: THP-1 LPS/ATP IL-1B secretion, 16 h; at 57.5 µM, hits give low values. The text has this:
Inflammasomes are a set of intracellular multi-protein complexes that enable autocatalytic activation of inflammatory caspases and drive the innate immune response to counter harmful agents. […] A qHTS assay, based on AlphaLISA technology, was developed to screen the Molecular Libraries Small Molecule Repository (MLSMR) to look for novel inflammasome inhibitors. The assay detects IL-1B using AlphaLISA anti-IL-1B acceptor and donor beads. A decreased emission signal, indicating reduced IL-1B secretion, is the desired outcome for this assay. NIH Chemical Genomics Center [NCGC] NIH Molecular Libraries Probe Centers Network [MLPCN] MLPCN Grant: MH095513 Assay Provider: Shyam Biswal Ph.D., Johns Hopkins University Immunity. 2012 Jul 27;37(1):85-95. PMID: 22819042 [2] Curr Pharm Des. 2012;18(16):2320-8. PMID: 22390695
Three microliters containing 3000 THP-1 cells were dispensed into the wells of solid, white, tissue culture treated Greiner 1,536-well plates. Library compounds and positive control, Glyburide, were pin-transferred (23 nL) by a Kalypsys pin-tool equipped with a 1,536-pin array, resulting in final compound concentration ranges of 2.5 nM to 57.5 uM. After 1 hr of cell culture incubation (37 °C, 5% CO2), 1 microL of 1 microg/mL lipopolysaccharide (250 ng/mL, final) and 5 mM ATP (1.25 mM, final) were added to stimulate the cells. After 16 hr of cell culture incubation with the compounds, 1.5 uL of anti-IL-1B acceptor beads (6 ug/mL, final) and biotinylated antibody (0.6 nM, final) were added to the plate, followed by a 1 hr incubation at ambient temperature. To detect the secreted IL-1B, 1.5 uL of AlphaLISA SA-Donor beads (24 ug/mL, final) were added, followed by 30 min of incubation in the dark at ambient temperature. The AlphaLISA signal was read by a PerkinElmer EnVision plate reader with an ultrasensitive luminescence detector and 1536 Plate HTS AlphaScreen aperture (excitation of 680nm and emission of 615nm).
In general terms: In qHTS, concentration-response curves come from the screen itself.
As to `Cc1ccccc1OS(=O)(=O)c1cccc([N+](=O)[O-])c1`, the activity change was 27.3%.
Next, `CCOC(=O)C=Cc1ccc(C(=O)OCC)[nH]1`: 12.1%; `O=S(=O)(NCC1CCCO1)c1cnc(Cl)c(Cl)c1` (stereo not given): -65.5% (active); `Cc1cccc(C=CC(=O)c2ccc(Cl)cc2)c1`: -29.5%.
For `CCn1c(=O)c2ccccc2n(CC(=O)N2CCCc3ccccc32)c1=O`, the activity change is -0.244%.
In the case of `CN(/N=C/c1ccccc1)C(=S)c1ccccc1`, the activity change is 1.93%.
In the case of `CC1CCN(c2nc3c(c(=O)[nH]c(=O)n3C)n2CCCc2ccccc2)CC1`, the activity change was 14.1%.
For `COC(=O)C1=CN(c2c(C)cc(C)cc2C)C(N)=C(C#N)C1c1cccc(F)c1` (stereo not given), the activity change was -11.3%.
With `COc1ccc(C(=O)COC(=O)c2nn(C)c(=O)c3ccccc23)c(OC)c1`, the activity change is -0.449%.
Then `COc1ccc(C(C)(C)C)cc1NC(=O)CN(C)C1=NS(=O)(=O)c2ccccc21`, with 10.7%; and `CN(C(=O)c1cccc(NC(=O)Cc2ccc(NC(=O)C3CCCN(C(=O)C4CC4)C3)cc2)c1)C1CC1` (stereo not given), with 54.5%; and `COc1ccc(NC(=O)CN2C(=O)CSc3ccc(S(=O)(=O)N4CCC(C)CC4)cc32)cc1`, with -67.1% (active).
Consider `C/C(N)=C(/C#N)C(=O)COC(=O)CNS(=O)(=O)c1ccc(C)cc1`, for which the activity change was -8.82%.
Next, `COc1cc(CNC2CCCC2)c(Br)cc1OCc1ccccc1`: -92.7% (active); `CCN(CC(=O)Nc1c(F)cccc1F)C(=O)c1ccc(-c2ccc(C(C)=O)cc2)o1`: -9.45%.
As for `COc1cccc(/C=C/C(=O)OCC(=O)N2CCN(c3ccccc3)CC2)c1`, the activity change is -25.8%.
Turning to `NC(c1csc(NC(=O)Nc2ccccc2Oc2ccccc2)n1)c1ccccc1Cl` (stereo not given), the activity change is -71.7% (active).
Then `CCCCNC(=O)c1nc(C2CCN(S(=O)(=O)c3ccc(F)c(F)c3)CC2)oc1-c1cccc(C(F)(F)F)c1`, with 11.8%; and `CCN(CC)CCN(C(=O)c1cccc([N+](=O)[O-])c1)c1nc2ccc(OC)cc2s1`, with -20.4%.
As to `Cc1ccc(OCC(=O)OC(C)CN(C)Cc2ccccc2)cc1` (stereo not given), the activity change was 11.3%.
As for `O=C(/C=C/NNC(=O)c1cccc(Br)c1)c1ccccc1`, the activity change is -15.9%.
Turning to `COc1ccc(/C(C)=N\NC(=O)c2ccc(-c3ccccc3)cc2)c(F)c1`, the activity change was 7.94%.
Next, `CC(OC(=O)CNC(=O)c1ccco1)C(=O)Nc1ccc(Cl)cn1` (stereo not given): 12.3%.
On to `CCC(C)C(CO)NC(=O)/C=C/[C@H]1O[C@@H](n2cnc3c(NC(=O)c4ccccc4)ncnc32)[C@H](O)[C@@H]1O` (stereo not given in full), for which the activity change was -22%.
Next, `Cn1c(NC(=O)c2ccccc2)nc2ccccc21`: 35.1%.
